Results from PubChem BioAssay AID1159580 (chemical genetic matrix, 2015).
About 2,000 (36%) of roughly 5,500 compounds were called active. Not shown: some 18% with an inconclusive outcome. Cut-off read from the data, not from the text of the source: active = normalized growth mostly below about 0.91 (no sharp cut-off); inconclusive = no clear call, values can overlap the other calls; inactive = mostly above about 0.92. The list shows a part of the results.

Test: chemical genetic growth profiling, strain panel (AID 1159580);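 note: tested at 20 µM; growth read once vehicle control cultures reached saturation at 30 °C; 1 = growth at the plate median or of vehicle wells; lower values mean less growth of the strain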
Settings: growth OD

Measured: normalized growth

Cc1nnc(NS(=O)(=O)c2ccc(N)cc2)s1
inactive: S. cerevisiae deletion strains, locus YKL009W, strain mrt4, active compounds read low 1.05 | S. cerevisiae deletion strains, locus YKL068W, active compounds read low 0.996 | S. cerevisiae deletion strains, locus YKL085W, strain MDH1 (second series), active compounds read low 0.998 | S. cerevisiae deletion strains, locus YKL085W, strain MDH1, active compounds read low 0.998 | S. cerevisiae deletion strains, locus YKL160W, strain elf1, active compounds read low 1.01 | S. cerevisiae deletion strains, locus YKL190W, strain CNB1, active compounds read low 1.02 | S. cerevisiae deletion strains, locus YKR001C, strain vps1, active compounds read low 1.02 | S. cerevisiae deletion strains, locus YKR026C, strain gcn3, active compounds read low 1.01 | S. cerevisiae deletion strains, locus YKR091W, strain srl3, active compounds read low 0.99 | S. cerevisiae deletion strains, locus YLL001W, strain dnm1, active compounds read low 0.995 | S. cerevisiae deletion strains, locus YLL026W, active compounds read low 0.998 | S. cerevisiae deletion strains, locus YLL041C, strain sdh2, active compounds read low 1 | S. cerevisiae deletion strains, locus YLR027C, strain aat2, active compounds read low 1.01 | S. cerevisiae deletion strains, locus YLR039C, strain RIC1, active compounds read low 1.09 | S. cerevisiae deletion strains, locus YLR058C, strain SHM2, active compounds read low 1.01 | S. cerevisiae deletion strains, locus YLR102C, strain apc9, active compounds read low 0.985 | S. cerevisiae deletion strains, locus YLR113W, strain HOG1, active compounds read low 0.966 | S. cerevisiae deletion strains, locus YLR221C, strain rsa3, active compounds read low 1.01 | S. cerevisiae deletion strains, locus YLR258W, strain gsy2, active compounds read low 0.997 | S. cerevisiae deletion strains, locus YLR262C, strain YPT6 (second series), active compounds read low 0.99 | S. cerevisiae deletion strains, locus YLR262C, strain YPT6, active compounds read low 1.07 | S. cerevisiae deletion strains, locus YLR268W, strain sec22, active compounds read low 1.04 | S. cerevisiae deletion strains, locus YLR320W, strain mms22, active compounds read low 0.99 | S. cerevisiae deletion strains, locus YLR330W, strain CHS5, active compounds read low 1.01 | S. cerevisiae deletion strains, locus YLR342W, strain FKS1 (second series), active compounds read low 1.04 | S. cerevisiae deletion strains, locus YLR342W, strain FKS1, active compounds read low 0.996 | S. cerevisiae deletion strains, locus YLR357W, strain rsc2, active compounds read low 1.03 | S. cerevisiae deletion strains, locus YLR370C, strain arc18, active compounds read low 1.01 | S. cerevisiae deletion strains, locus YLR371W, strain rom2, active compounds read low 0.984 | S. cerevisiae deletion strains, locus YLR384C, strain iki3, active compounds read low 1 | S. cerevisiae deletion strains, locus YLR418C, strain cdc73, active compounds read low 1.04 | S. cerevisiae deletion strains, locus YML016C, strain PPZ1, active compounds read low 1.01 | S. cerevisiae deletion strains, locus YML032C, strain rad52, active compounds read low 1.01 | S. cerevisiae deletion strains, locus YML120C, strain ndi1, active compounds read low 0.987 | S. cerevisiae deletion strains, locus YML124C, strain tub3, active compounds read low 1 | S. cerevisiae deletion strains, locus YMR058W, strain fet3, active compounds read low 0.998 | S. cerevisiae deletion strains, locus YMR078C, strain ctf18, active compounds read low 0.991 | S. cerevisiae deletion strains, locus YMR125W, strain sto1, active compounds read low 0.998 | S. cerevisiae deletion strains, locus YMR129W, active compounds read low 1.01 | S. cerevisiae deletion strains, locus YMR205C, strain PFK2, active compounds read low 1 | S. cerevisiae deletion strains, locus YMR223W, strain ubp8, active compounds read low 0.997 | S. cerevisiae deletion strains, locus YMR231W, strain pep5, active compounds read low 1 | S. cerevisiae deletion strains, locus YMR263W, strain SAP30, active compounds read low 1.01 | S. cerevisiae deletion strains, locus YMR307W, strain GAS1, active compounds read low 0.987 | S. cerevisiae deletion strains, locus YNL067W, strain RPL9B, active compounds read low 1.02 | S. cerevisiae deletion strains, locus YNL071W, strain lat1, active compounds read low 0.993 | S. cerevisiae deletion strains, locus YNL128W, strain TEP1, active compounds read low 1.03 | S. cerevisiae deletion strains, locus YNL153C, strain GIM3, active compounds read low 1.01 | S. cerevisiae deletion strains, locus YNL183C, strain NPR1, active compounds read low 0.953 | S. cerevisiae deletion strains, locus YNL209W, strain ssb2, active compounds read low 1.01 | S. cerevisiae deletion strains, locus YNL233W, strain BNI4, active compounds read low 1.01 | S. cerevisiae deletion strains, locus YNL248C, strain rpa49, active compounds read low 1.01 | S. cerevisiae deletion strains, locus YNL250W, strain rad50, active compounds read low 1.01 | S. cerevisiae deletion strains, locus YNL271C, strain bni1, active compounds read low 1 | S. cerevisiae deletion strains, locus YNL298W, strain CLA4, active compounds read low 1.03 | S. cerevisiae deletion strains, locus YNL307C, strain MCK1, active compounds read low 1 | S. cerevisiae deletion strains, locus YNL322C, strain KRE1 (second series), active compounds read low 0.999 | S. cerevisiae deletion strains, locus YNR049C, strain mso1, active compounds read low 1 | S. cerevisiae deletion strains, locus YNR052C, strain pop2, active compounds read low 0.989 | S. cerevisiae deletion strains, locus YOL006C, strain TOP1, active compounds read low 1.04 | S. cerevisiae deletion strains, locus YOL012C, strain htz1 0.962 | S. cerevisiae deletion strains, locus YOL147C, strain pex11, active compounds read low 0.986 | S. cerevisiae deletion strains, locus YOR001W, strain rrp6, active compounds read low 1 | S. cerevisiae deletion strains, locus YOR061W, strain CKA2, active compounds read low 1.01 | S. cerevisiae deletion strains, locus YOR069W, strain VPS5, active compounds read low 1.01 | S. cerevisiae deletion strains, locus YOR070C, strain gyp1, active compounds read low 1.01 | S. cerevisiae deletion strains, locus YOR080W, strain dia2, active compounds read low 1 | S. cerevisiae deletion strains, locus YOR083W, strain WHI5, active compounds read low 0.978 | S. cerevisiae deletion strains, locus YOR106W, strain vam3, active compounds read low 1.02 | S. cerevisiae deletion strains, locus YOR136W, strain idh2, active compounds read low 0.992 | S. cerevisiae deletion strains, locus YOR144C, strain elg1, active compounds read low 0.992 | S. cerevisiae deletion strains, locus YOR184W, strain ser1, active compounds read low 1.01 | S. cerevisiae deletion strains, locus YOR231W, strain MKK1, active compounds read low 1.01 | S. cerevisiae deletion strains, locus YOR265W, strain rbl2, active compounds read low 1 | S. cerevisiae deletion strains, locus YOR270C, strain vph1, active compounds read low 1.02 | S. cerevisiae deletion strains, locus YOR290C, strain snf2, active compounds read low 1 | S. cerevisiae deletion strains, locus YOR316C, strain cot1, active compounds read low 0.99 | S. cerevisiae deletion strains, locus YPL051W, strain arl3, active compounds read low 1 | S. cerevisiae deletion strains, locus YPL078C, strain atp4, active compounds read low 0.999 | S. cerevisiae deletion strains, locus YPL106C, strain sse1, active compounds read low 1.02 | S. cerevisiae deletion strains, locus YPL240C, strain hsp82, active compounds read low 1.02 | S. cerevisiae deletion strains, locus YPL241C, strain CIN2, active compounds read low 1.01 | S. cerevisiae deletion strains, locus YPL256C, strain CLN2, active compounds read low 0.979 | S. cerevisiae deletion strains, locus YPR119W, strain clb2, active compounds read low 0.989 | S. cerevisiae deletion strains, locus YPR141C, strain kar3, active compounds read low 1.01 | S. cerevisiae deletion strains, locus YPR163C, strain tif3, active compounds read low 0.992 | S. cerevisiae deletion strains, locus YPR167C, strain met16, active compounds read low 0.997 | S. cerevisiae deletion strains, strain wtn01, active compounds read low 1.02 | S. cerevisiae strains, strain wild type, active compounds read low 1.01
